Measurements taken from PubChem BioAssay (EPA / NIEHS).
Calls of active or inactive are those of the source. How the source made its calls: active means hit-call score of the fitted dose curve at least 0.9, where 1 is the maximum; inactive means score below 0.9.

experiment: CCTE_Harrill_HTTr_Viability_MCF7: CCTE's 6-hour Cell Viability Assessment for the High-Throughput Transcriptomics (HTTr) Platform, in MCF-7 cells cultured in DMEM + 10% fetal bovine serum, Harrill Lab (AID 2284010)
Summary of the method: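 MCF-7 cells in DMEM + 10% FBS, 384-well, exposed 6 h to an eight-point dilution series. Membrane integrity scored by high-content imaging of propidium iodide exclusion; bidirectional fit versus DMSO.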

| Compound | outcome |
| --- | --- |
| C=CN1CCCC1=O | inactive |
| CNC(C)=O | inactive |
| NNC(=O)c1ccncc1 | inactive |
| CCn1nc(C)c2c1C(=O)NCC(c1ccc(O)cc1)=N2 | inactive |
| CC1(C)C(=O)N(Cl)C(=O)N1Cl | inactive |
| OC[C@H]1O[C@@H]2O[C@H]3[C@H](O)[C@@H](O)[C@@H](O[C@H]4[C@H](O)[C@@H](O)[C@@H](O[C@H]5[C@H](O)[C@@H](O)[C@@H](O[C@H]6[C@H](O)[C@@H](O)[C@@H](O[C@H]7[C@H](O)[C@@H](O)[C@@H](O[C@H]1[C@H](O)[C@H]2O)O[C@@H]7CO)O[C@@H]6CO)O[C@@H]5CO)O[C@@H]4CO)O[C@@H]3CO | inactive |
| CCCOc1ccc(S(=O)(=O)N2CCN(CC)CC2)cc1-c1nc2c(CC)n(Cc3ccccn3)nc2c(=O)[nH]1 | inactive |
| OCCNCCO | inactive |
| CCc1cccc(CC)c1N | inactive |
| O=C(O)CO | inactive |
| CCCCCCOC(=O)CC(CC(=O)OCCCCCC)(OC(=O)CCC)C(=O)OCCCCCC | inactive |

experiment: CCTE_Harrill_HTTr_Apoptosis_MCF7: CCTE's 6-hour Apoptosis Assessment for the High-Throughput Transcriptomics (HTTr) Platform, in MCF-7 cells cultured in DMEM + 10% fetal bovine serum, Harrill Lab (AID 2284011)
Summary of the method: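 MCF-7 (DMEM + 10% FBS), 384-well; 8-pt dilution series, 6 h chemical exposure; caspase-3/7 activation via CellEvent Caspase 3/7 Green, HCI; bidirectional fit vs DMSO.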

| Compound | outcome |
| --- | --- |
| CCCCOC(=O)c1ccccc1 | inactive |
| NC(=O)N1c2ccccc2C=Cc2ccccc21 | inactive |
| NC(N)=O | inactive |
| Nc1ccn([C@@H]2O[C@H](CO)[C@@H](O)[C@@H]2O)c(=O)n1 | inactive |
| CCCCCCCCCCCCCCO | inactive |
| CCCCN1C(=O)[C@@H]([C@H](O)C2CCCCC2)NC(=O)C12CCN(Cc1ccc(Oc3ccc(C(=O)O)cc3)cc1)CC2 | inactive |
| CCCCCOC(C)=O | inactive |
| C[C@@H](Oc1ccc(CNC(=O)c2cccnc2Oc2ccc3c(c2)OCO3)c(F)c1)C(=O)O | inactive |
| c1ccc2c(c1)-c1cccc3c1c-2cc1ccccc13 | inactive |
| COS(C)(=O)=O | inactive |
| CCCCCCCCCCCCCCCCOS(=O)(=O)O | inactive |
| CCCCCCCCN(C)C | inactive |
| Cn1cc[nH]c1=S | inactive |
| C[C@]12C=CC(=O)C=C1CC[C@H]1[C@@H]3C[C@@H](O)[C@](O)(C(=O)CO)[C@@]3(C)C[C@H](O)[C@@]12F | inactive |
| CCOC(N)=O | inactive |
| NC(=O)N(O)[C@@H]1COc2cc(OCc3ccccc3)ccc21 | inactive |
| OCCOCCOCCO | inactive |

| Compound | outcome |
| --- | --- |
| Cc1nc(-c2ccccn2)ncc1C(=O)Nn1cc(C)c2cc(F)ccc21 | inactive |
| CCCC(CCC)C(=O)O | inactive |
| CC(=O)c1ccccc1 | inactive |
| O=C(O)c1ccc2c(c1)nc(C(=O)NC1CCN(C3CC3)CC1)n2Cc1cc(-c2ccc(Cl)s2)on1 | inactive |
| O=C(N[C@H](CO)[C@H](O)c1ccc([N+](=O)[O-])cc1)C(Cl)Cl | inactive |
| OC(Cn1cncn1)(Cn1cncn1)c1ccc(F)cc1F | inactive |
| C=CN1CCCC1=O | inactive |
| CNC(C)=O | inactive |
| NNC(=O)c1ccncc1 | inactive |
| CCn1nc(C)c2c1C(=O)NCC(c1ccc(O)cc1)=N2 | inactive |
| CC1(C)C(=O)N(Cl)C(=O)N1Cl | inactive |
| OC[C@H]1O[C@@H]2O[C@H]3[C@H](O)[C@@H](O)[C@@H](O[C@H]4[C@H](O)[C@@H](O)[C@@H](O[C@H]5[C@H](O)[C@@H](O)[C@@H](O[C@H]6[C@H](O)[C@@H](O)[C@@H](O[C@H]7[C@H](O)[C@@H](O)[C@@H](O[C@H]1[C@H](O)[C@H]2O)O[C@@H]7CO)O[C@@H]6CO)O[C@@H]5CO)O[C@@H]4CO)O[C@@H]3CO | inactive |
| CCCOc1ccc(S(=O)(=O)N2CCN(CC)CC2)cc1-c1nc2c(CC)n(Cc3ccccn3)nc2c(=O)[nH]1 | inactive |
| OCCNCCO | inactive |
| CCc1cccc(CC)c1N | inactive |
| O=C(O)CO | inactive |
| CCCCCCOC(=O)CC(CC(=O)OCCCCCC)(OC(=O)CCC)C(=O)OCCCCCC | inactive |
